This is an account of results in ChEMBL document CHEMBL3988442, “University of Dundee, Small-Polar-MMV Screening Library” (2021).

Each structure is given as a SMILES string.

Assay [1] concerns the target T1, Aspartate--tRNA(Asp/Asn) ligase (Mycobacterium tuberculosis (strain ATCC 25618 / H37Rv)) (UniProt P9WFW3). Also: in the data most compounds retested in dose-response had high values.
T1 sequence (whole entry): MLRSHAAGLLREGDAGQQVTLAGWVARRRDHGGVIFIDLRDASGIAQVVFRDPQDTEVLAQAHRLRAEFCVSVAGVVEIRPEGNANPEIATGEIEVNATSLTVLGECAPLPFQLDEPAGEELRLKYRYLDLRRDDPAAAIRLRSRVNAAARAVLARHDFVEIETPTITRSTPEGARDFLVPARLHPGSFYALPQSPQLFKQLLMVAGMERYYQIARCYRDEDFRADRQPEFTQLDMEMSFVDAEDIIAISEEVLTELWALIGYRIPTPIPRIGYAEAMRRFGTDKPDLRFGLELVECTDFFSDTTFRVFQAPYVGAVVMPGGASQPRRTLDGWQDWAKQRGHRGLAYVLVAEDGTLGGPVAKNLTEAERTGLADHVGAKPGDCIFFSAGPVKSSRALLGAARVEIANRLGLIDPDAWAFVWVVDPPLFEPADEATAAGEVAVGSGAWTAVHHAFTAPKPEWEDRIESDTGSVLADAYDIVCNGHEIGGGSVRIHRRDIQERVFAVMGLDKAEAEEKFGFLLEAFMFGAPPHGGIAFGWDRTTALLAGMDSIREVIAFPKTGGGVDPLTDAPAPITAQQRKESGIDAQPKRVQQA
Put plainly: Assay for Asp RNA synthetase-1 from Mycobacterium tuberculosis. The class given is functional. Also noted: scale not given: direction of the effect not stated beside the values. To be noted: 30 µM.

Assay [2] concerns the target Shiga toxin 2 (Escherichia coli O157:H7) (UniProt P09385+P09386). Briefly: E. coli 0.157:H7 Shiga Toxin SOP - stx2 screening assay. The class given is functional. Also noted: scale not given: direction of the effect not stated beside the values. The following applies: 30 µM.

Regarding `COc1ccc(C2CCCN2C(=O)c2csc(NC(C)=O)n2)cc1` (stereo not given), the Percent Effect in assay [1] was 0.516%; in assay [2], -30.4%.
For `O=C1CC(c2ccncc2)C2(CCN(CCO)CC2)N1` (stereo not given), the Percent Effect in assay [1] is -1.48%; in assay [2], -4.07%.
With `Cc1noc(C)c1CNC(=O)N1CCC(CO)CC1`, the Percent Effect in assay [1] is 2.21%; in assay [2], -4.58%.
Taken in the same sequence, the figures for `CC(=O)N1CCO[C@@H]2CN(C(=O)c3cc(C)oc3C)CC[C@@H]2C1` were 4.81% and -5.49%.
Taken in the same sequence, the figures for `Cc1cnn(CC2CN(Cc3nnc(-c4occc4C)o3)CCO2)c1` (stereo not given) were 2.04% and 12.3%.
On the same counts, the results for `Cc1ccsc1C(=O)N1C[C@@H]2CN(Cc3ccoc3)CCO[C@@H]2C1` are -1.39% and -11.7%.
Take `CC(C)(CNC(=O)OC(C)(C)C)NC(=O)C1CC(=O)N(C2CC2)C1` (stereo not given): the Percent Effect in assay [1] is 3.37%; in assay [2] it was -23.3%.
With `Cc1cnn(C2CCCN(C(=O)Cc3cn4ccccc4n3)C2)c1` (stereo not given), the Percent Effect is -6.71% in assay [1] and -40.6% in assay [2].
As for `C[S+]([O-])c1nncn1CC(=O)c1ccc(Cl)c(Cl)c1` (stereo not given), the figures for the Percent Effect in assay [1] and in assay [2] were 1.03% and -25.1%, respectively.
Taken in the same sequence, the figures for `COCC1CN(Cc2ccncc2)Cc2nnn(CC3CC3)c21` (stereo not given) were 0.981% and -28.3%.
With `O=C(CN1CCC(c2ccnn2CCO)CC1)NCC1CC1`, the Percent Effect in assay [1] is -6.54%; in assay [2], -19.2%.
As to `Cc1cccc(-c2noc(CN3CC(n4cc(C)cn4)C3)n2)c1`, the Percent Effect is -0.577% in assay [1] and -2.34% in assay [2].
`O=C(N1CCCC1)N1CCc2ncnc(C3CCOC3)c2CC1` (stereo not given): the Percent Effect in assay [1] was -0.956%; in assay [2] it was -10.8%.
Taken in the same sequence, the figures for `c1cc(CNCc2ccnc(N3CCOCC3)c2)c2c(c1)OCCO2` were 1.9% and -11.8%.
For the compound `CC(NC(=O)NCC1(N2CCCCC2)CCCCC1)c1nncn1C` (stereo not given), the Percent Effect in assay [1] was -4.55%; in assay [2], 27.5%.
Take `COc1ccc(C(=O)N2CCC(Nc3ccc(C)nn3)CC2)c(F)c1`: the Percent Effect was 4.79% in assay [1] and -6.61% in assay [2].
Taken in the same sequence, the figures for `c1ccc(C2CCN(c3cncc(-n4cccn4)n3)CC2)cc1` were -0.999% and -5.12%.
On the same counts, the results for `COc1cccc(N2CCN(CC(O)c3cc(C)sc3C)CC2)c1` (stereo not given) are 0.432% and 6.38%.
Taken in the same sequence, the figures for `O=C(c1ccc[nH]1)N1C[C@H](OCc2cccnc2)[C@H]2COC[C@H]21` were 2.69% and -6.45%.
Turning to `CNC(=O)[C@@H]1C[C@H]2CN(C(=O)c3ccco3)C[C@H]2N1C`, the figures for the Percent Effect in assay [1] and in assay [2] were -1.4% and -6.39%, respectively.
On the same counts, the results for `Cc1ccccc1-n1ncc(C(=O)N2CCCC2c2cnn(C)c2)c1C` (stereo not given) are 0.583% and 10.1%.
Taken in the same sequence, the figures for `Cc1cc(NC(=O)CN2CCn3c(nnc3C3CC3)C2)n(C)n1` were -5.68% and 19.6%.
On the same counts, the results for `CCN(Cc1ccc2c(c1)OCO2)C(=O)CCc1c(C)nc(C)[nH]c1=O` are -2.63% and 29.9%.
With `COc1cccc(N2CCN(CC(O)c3ccc(C)cc3)CC2)c1` (stereo not given), the Percent Effect was determined as 8.45% in assay [1] and 10.4% in assay [2].
Consider `COc1ccc(-c2nccnc2C2CCN(C(C)=O)CC2)cc1`, for which the Percent Effect was 0.0149% in assay [1] and 12% in assay [2].
On the same counts, the results for `CCc1[nH]ncc1C(=O)N1CCCC(n2nc(C)nc2C)C1` (stereo not given) are -1.03% and 12.8%.
On the same counts, the results for `CCc1nccn1C1CCCN(C(=O)c2ccc3c(c2)OCO3)C1` (stereo not given) are -0.182% and 11.8%.
On the same counts, the results for `Cc1ccc(OCC(O)CN2CCC(Cn3cccn3)CC2)cc1` (stereo not given) are -1.46% and -51.7%.
In the case of `O=C(NCCC(=O)N1CCCc2ccccc21)c1c(O)cc(F)cc1F`, the Percent Effect in assay [1] is -3.63%; in assay [2], -9.36%.
Taken in the same sequence, the figures for `O=C(c1cscn1)N1CCC2(CCN(Cc3nccs3)C2)CC1` were 1.85% and -5.87%.
Taken in the same sequence, the figures for `Cn1cnnc1C1CCCN(C(=O)NCCNc2ccccn2)C1` (stereo not given) were -6.46% and 19%.
Taken in the same sequence, the figures for `Cc1ccccc1CS(=O)(=O)CC(=O)NCc1ccccc1F` were 7.37% and 10.5%.
On to `Cc1oncc1C(=O)N1CCC2(CCN(Cc3ccccn3)C2=O)C1` (stereo not given), for which the Percent Effect in assay [1] is -2.39%; in assay [2] it was -12.9%.
Taken in the same sequence, the figures for `O=C1NCC2(CCCN(Cc3ccccc3F)C2)Oc2ccccc21` (stereo not given) were -5.17% and -17.2%.
For the compound `C[C@H]1CN(Cc2cnn(C)c2)C[C@@]12CCN(Cc1cccnc1)C2=O`, the Percent Effect was -2.89% in assay [1] and -10.2% in assay [2].
For the compound `CC(O)CC(C)(C)CNC(=O)NCc1cccc(-n2cncn2)c1` (stereo not given), the figures for the Percent Effect in assay [1] and in assay [2] were -1.59% and 7%, respectively.
Taken in the same sequence, the figures for `Cc1csc(N2CCCN(Cc3noc(C)n3)CC2)n1` were 1.56% and -19.8%.
On the same counts, the results for `CN(C)C(=O)N1CCOCC2(CCN(c3ccccn3)C2)C1` (stereo not given) are 1.11% and -15.4%.
Taken in the same sequence, the figures for `CCOc1cc(/C=C/c2ncc(C(=O)O)s2)cc(Cl)c1OC` were -1.24% and -0.531%.
With `Cc1noc2ncc(C(=O)N3CCCC3c3ccncc3)cc12` (stereo not given), the Percent Effect is -7.22% in assay [1] and -37.9% in assay [2].
On the same counts, the results for `CC(=O)N1CCC(c2nccnc2Oc2ccccc2)CC1` are -0.819% and -5.88%.
On the same counts, the results for `Cc1cnc(CN2CCOC(CNc3cccnn3)C2)cn1` (stereo not given) are -2.97% and 6.13%.
Taken in the same sequence, the figures for `Cc1cc(C[C@@H]2COC[C@H]2NCc2ccc(Br)s2)on1` were -1.77% and 4.69%.
As for `CC(O)CNCc1ccc(OCc2ccc3c(c2)OCCO3)cc1` (stereo not given), the Percent Effect in assay [1] is 1.08%; in assay [2] it was -37.4%.
On the same counts, the results for `COc1ncc(CN2CC[C@@](C)(O)[C@H](Oc3cccc(F)c3)C2)cn1` are 6.63% and 13%.
On the same counts, the results for `NC(=O)C1(Cc2ccccc2-c2ccccc2)CCCN(CC2CC2)C1` (stereo not given) are 2.13% and -5.72%.
On the same counts, the results for `CC(C)C(NC(=O)NCC1(CO)CC1)c1nnc2n1CCC2` (stereo not given) are -3.28% and 19.7%.
`Cc1csc(N2CCN(C(=O)Cc3ccc(C)s3)CC2)n1`: the figures for the Percent Effect in assay [1] and in assay [2] were -4.4% and 12.2%, respectively.
For `O=C(NCCCn1ccnc1)N1CCCC1c1cccs1` (stereo not given), the Percent Effect in assay [1] was -2.61%; in assay [2], -5.52%.
On the same counts, the results for `O=C(c1ccccc1-c1ccccc1)N1CCOC2(CNCCOC2)C1` (stereo not given) are 1.51% and -1.85%.
